From PubChem BioAssay (NCATS)
Records with an inconclusive call do not appear. The source made the active and inactive calls. The call rests on the fitted dose curve; in most records, active means well fitted inhibition curve with a large enough effect; inconclusive means small, poorly fitted or top-dose-only effect; inactive means flat fitted curve, though single readings scatter.

Assay: qHTS to identify inhibitors of the type 1 interferon - major histocompatibility complex class I in skeletal muscle: primary screen against the NCATS Pharmaceutical Collection (AID 1347407)
Details: human skeletal muscle cells, IFN-b-induced MHC-I HiBiT luminescence, 24 h; series mostly up to 45.9 µM; activity change, negative = inhibition: at the top concentration
Source text: Assay Submitter (PI): Travis B. Kinder Ph.D. & James Inglese Ph.D.
Assay Development and Screening Technology Laboratory (ADST)
National Center for Advancing Translational Sciences (NCATS), Rockville, MD
National Institute of Health (NIH), Bethesda, Maryland
Idiopathic inflammatory myopathies, collectively referred to as myositis, are a group of rare autoimmune diseases characterized by skeletal muscle inflammation, weakness, and usually accompanied by systemic pathologies of the skin, lungs, or vasculature. Current immunosuppressive therapies and glucocorticoids are often not curative and are accompanied by harsh side effects, especially in children with juvenile myositis. We initiated a drug repurposing and development program to identify more targeted, less toxic therapeutics to treat myositis. Although its cause is not known, muscle from a subset of patients have an abundance of the inflammatory type 1 interferon (IFN) and a down-stream product major histocompatibility complex class I (MHC class I), which are both thought to contribute to damage and weakness. We conducted quantitative high throughput screening on 6,576 compounds (4,679 unique) through a series of cell-based assays to identify those that inhibit the IFN-stimulated expression of MHC class I in muscle precursor cells (myoblasts). The compound identification and evaluation strategy utilized a primary screen with reporter-tagged MHC class I in genome-engineered myoblasts, ATP content counter screen for viability, HLA-ABC immunofluorescence secondary screen, and HLA-B RT-qPCR tertiary screen.
The primary screen utilized CRISPR/Cas9 genome-engineering of immortalized human myoblasts, C25cl48, where a pro-luminescent reporter HiBit was fused to the C-terminus of endogenous MHC class I allele HLA-B*08:01 (HLA-B HiBit myoblasts). HiBit is an 11 amino acid fragment of NanoLuc luminescent reporter (Promega Corporation), and when complexed to the larger LgBit fragment, the reconstituted enzyme produces light in the presence of furimazine substrate (Schwinn et al., 2018). Briefly, HLA-B HiBit myoblasts were plated into 1536-well plates, treated with 4.0 ng/ml human IFN-beta and 2,816 compounds from the NCATS Pharmaceutical Collection (NPC) that contains all drugs approved in the US, EU, and Japan (Huang et al., 2011) in an 8-point, 1:5 titration with a high final concentration of 46 uM. After 24 hrs of treatment, cells were assayed by Nano-Glo HiBiT Lytic Detection System (Promega) and luminescence measured by a ViewLux 1430 Ultra HTS (Perkin Elmer).
Huang R, Southall N, Wang Y, Yasgar A, Shinn P, Jadhav A, Nguyen D-T, Austin CP. 2011. The NCGC pharmaceutical collection: a comprehensive resource of clinically approved drugs enabling repurposing and chemical genomics. Sci Transl Med 3:80ps16. doi:10.1126/scitranslmed.3001862
Schwinn MK, Machleidt T, Zimmerman K, Eggers CT, Dixon AS, Hurst R, Hall MP, Encell LP, Binkowski BF, Wood K V. 2018. CRISPR-Mediated Tagging of Endogenous Proteins with a Luminescent Peptide. ACS Chem Biol 13:467-474. doi:10.1021/acschembio.7b00549
PROTOCOL TABLE (as described by Inglese et al., 2007)
SEQUENCE No. (e.g., 1, 2, 3, etc.); […] (e.g., Cells, Incubation, Reagent, etc.); VALUE; DESCRIPTION
1a; Cells; 5 uL; Use a Multidrop Combi (Thermo Scientific) to seed 350 cells/well into nine Greiner 1536 well white/solid bottom, high base, TC plates in 5 ul/well of iHSKM growth medium (GM) without dexamethasone into columns 1+2. Add metal lids with gas-exchange holes
1b; Cells; 5 uL; Use a Multidrop Combi (Thermo Scientific) to seed 350 cells/well into nine Greiner 1536 well white/solid bottom, high base, TC plates in 5 ul/well of iHSKM GM without dexamethasone + 4 ng/ml IFN-b into columns 3 - 48. Add metal lids with gas-exchange holes
2; Incubate; 1 hr; Incubate at 37 C, 5% CO2, 95% RH
[…]
On the % scale 0 is the no-effect control and ±100 the full control effect; potency means the concentration at half of the fitted maximal effect.

Row | Structure (SMILES) | activity change, negative = inhibition | Potency
1 | CCCN1CCCC[C@H]1C(=O)Nc1c(C)cccc1C | 6.68% (inactive) | 
2 | O=C1OC(c2ccc(O)cc2)(c2ccc(O)cc2)c2ccccc21 | -11.5% (inactive) | 
3 | Cc1ccc(C(=O)C(C)CN2CCCCC2)cc1 (stereo not given) | 0.448% (inactive) | 
4 | CCOC(=O)[C@H](CCc1ccccc1)N[C@@H](C)C(=O)N1Cc2ccccc2C[C@H]1C(=O)O | 14.9% (inactive) | 
5 | COc1cccc2c1C(=O)c1c(O)c3c(c(O)c1C2=O)C[C@@](O)(C(=O)CO)C[C@@H]3O[C@H]1C[C@H](N)[C@H](O)[C@H](C)O1 |  | 23.6 µM (active)
6 | CCC(C(=O)OCCN(CC)CC)c1ccccc1 (stereo not given) | -7.55% (inactive) | 
7 | CO/N=C1\CN(c2nc3c(cc2F)c(=O)c(C(=O)O)cn3C2CC2)CC1CN (stereo not given) | 7.73% (inactive) | 
8 | CCOC(=O)COc1ccc2c(C)c(CCN(CC)CC)c(=O)oc2c1Cl |  | 21 µM (active)
9 | c1ccc(CNCCNCc2ccccc2)cc1 | -2.82% (inactive) | 
10 | CCCCC(CC)CN=C(N)NC(N)=NCCCCCCN=C(N)NC(N)=NCC(CC)CCCC (stereo not given) |  | 14.9 µM (active)
11 | C[C@@H]1C[C@H]2[C@@H]3CCC4=CC(=O)C=C[C@]4(C)[C@@]3(F)[C@@H](O)C[C@]2(C)[C@H]1C(=O)CO | -28.4% (inactive) | 
12 | NC(=O)c1cc[n+](CC2=C(C(=O)[O-])N3C(=O)[C@@H](NC(=O)Cc4cccs4)[C@H]3SC2)cc1 | -3.03% (inactive) | 
13 | CCN1CCC[C@H]1CNC(=O)c1c(OC)ccc(Br)c1OC | -1.75% (inactive) | 
14 | Cc1cc(O)c(C(C)C)cc1Cl | 16.1% (inactive) | 
15 | CC(=O)Oc1ccc(C(=C2CCCCC2)c2ccc(OC(C)=O)cc2)cc1 | 19.5% (inactive) | 
16 | CCCCc1nc(Cl)c(CO)n1Cc1ccc(-c2ccccc2-c2nn[nH]n2)cc1 | -5.89% (inactive) | 
17 | CCCCN1CCCC1C(=O)Nc1c(C)cc(C)cc1C (stereo not given) | 4.33% (inactive) | 
18 | Oc1ccc(O)cc1 | 15.1% (inactive) | 
19 | Cc1c(C(C)C)c(=O)n(-c2ccccc2)n1C | -1.58% (inactive) | 
20 | OC(CCN1CCCCC1)(c1ccccc1)c1ccccc1 | 1.61% (inactive) | 

Row | Structure (SMILES) | activity change, negative = inhibition | Potency
21 | Oc1c(I)cc(Cl)c2cccnc12 | -1.49% (inactive) | 
22 | Cc1ccc(O)c2ncccc12 | -12.5% (inactive) | 
23 | CC(C)(C(=O)c1cccnc1)c1cccnc1 | 6.41% (inactive) | 
24 | O=c1c(-c2ccccc2)c1-c1ccccc1 | -20.5% (inactive) | 
25 | O=c1[nH]c(=O)n([C@H]2CCCO2)cc1F | -0.448% (inactive) | 
26 | CC1=C(C(=O)O)N2C(=O)[C@@H](NC(=O)[C@H](N)c3ccc(O)cc3)[C@H]2SC1 | 2.8% (inactive) | 
27 | Cc1cccc(C)c1NC(=O)CN1CCN(CCCC(c2ccc(F)cc2)c2ccc(F)cc2)CC1 | 4.43% (inactive) | 
28 | C[C@@H]1CN(CCCn2c3ccccc3c3ccccc32)C[C@H](C)N1 | -8.68% (inactive) | 
29 | Cc1c(C)n(Cc2ccccc2)c2ccc(C(=O)OCCN(C)C)cc12 | -20.5% (inactive) | 
30 | CN(C)CCCOc1nn(Cc2ccccc2)c2ccccc12 | -7.25% (inactive) | 
31 | CC(C)(C)NC(=O)[C@@H]1CN(Cc2cccnc2)CCN1C[C@@H](O)C[C@@H](Cc1ccccc1)C(=O)N[C@H]1c2ccccc2C[C@H]1O | 0.793% (inactive) | 
32 | CCOC(=O)/C=C(C)/C=C/C=C(C)/C=C/c1c(C)cc(OC)c(C)c1C | -25.1% (inactive) | 
33 | O=C(CCN1CCC(c2ccccc2)C1)c1ccc2c(c1)OCCO2 (stereo not given) | -1.19% (inactive) | 
34 | O=C(Nc1ccc(Cl)c(Cl)c1)C1CC1 | -22.1% (inactive) | 
35 | CN=C(NC#N)Nc1ccc(C2=NNC(=O)CC2C)cc1 (stereo not given) | 7% (inactive) | 
36 | COc1cc2c(cc1OC)C(C(C(=O)N(CCc1ccc(OC)c(OC)c1OC)CCc1ccc(OC)c(OC)c1OC)c1ccccc1)=NCC2 (stereo not given) | -15.2% (inactive) | 
37 | Cc1ccccc1C(=O)Nc1ccc(C(=O)N2CCCC(N(C)C)c3ccccc32)cc1 (stereo not given) | 2.48% (inactive) | 
38 | Cc1c(N(C)CS(=O)(=O)O)c(=O)n(-c2ccccc2)n1C | -1.56% (inactive) | 
39 | CN1CCN(CCCN2c3ccccc3Sc3ccc(S(=O)(=O)N(C)C)cc32)CC1 | -4.63% (inactive) | 
40 | CC(C)(Oc1ccc(Cl)cc1)C(=O)O | -7.33% (inactive) | 
